# Reference: PubChem BioAssay (NCI)
# The panel holds about 79,000 compounds, 15% with a hit somewhere; the sample as a whole holds those more often. Values without a mark were called inactive. The source made the active and inactive calls. Cut-off read from the data, not from the text of the source: active = growth inhibition above about 70%; inactive = the rest.
# Columns and labels:
# [1] = NCI Yeast Anticancer Drug Screen. Data for the rad52 strain (AID 147);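 note: 0% = growth of vehicle-treated control cultures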; settings: S. cerevisiae rad52 mutant growth inhibition, hits give high values
# Summary of the method: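 Yeast strain carrying a DNA damage repair alteration was exposed to test compounds. Growth inhibition was measured relative to vehicle-treated controls.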
# [2] = NCI Yeast Anticancer Drug Screen. Data for the wt1 strain (AID 149);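 note: 0% = growth of vehicle-treated wt1 cultures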; settings: S. cerevisiae wt1 strain (SPY 50644) growth inhibition, hits give high values
# Summary of the method: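 Readout: yeast growth inhibition, normalised to vehicle controls, in the wt1 strain exposed to test compounds.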
# [3] = NCI Yeast Anticancer Drug Screen. Data for the rad50EPP+ strain (AID 151);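 note: 0% = growth of vehicle-treated control cultures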; settings: S. cerevisiae rad50 mutant strain, hits give high values
# Summary of the method: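 Yeast strain carrying rad50 alteration (rad50EPP+) exposed to compounds; growth inhibition measured relative to vehicle-treated controls.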
# [4] = NCI Yeast Anticancer Drug Screen. Data for the rad50 strain (AID 155);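 note: 0% = growth of vehicle-only cultures of the same strain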; settings: S. cerevisiae rad50 strain growth inhibition, hits give high values
# Summary of the method: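 Compounds were tested on a yeast strain with an engineered DNA damage repair alteration; the reported value is growth inhibition normalised to vehicle treatment.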
# [5] = NCI Yeast Anticancer Drug Screen. Data for the mec2-1 strain (AID 157); settings: S. cerevisiae mec2-1 strain, hits give high values
# Summary of the method: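 mec2-1 yeast strain, carrying an alteration in DNA damage repair or cell cycle control, was exposed to compounds; growth inhibition was measured relative to vehicle-treated controls.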
# [6] = NCI Yeast Anticancer Drug Screen. Data for the rad14 strain (AID 159);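 note: 0% = growth of vehicle-treated control cultures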; settings: S. cerevisiae rad14 strain growth inhibition, hits give high values
# Summary of the method: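 Compound-treated yeast with a defined DNA-repair lesion; growth inhibition normalised to vehicle-treated cultures.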
# [7] = NCI Yeast Anticancer Drug Screen. Data for the sgs1 mgt1 strain (AID 161);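 note: 0% = growth of cultures given vehicle only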; settings: S. cerevisiae sgs1 mgt1 strain, hits give high values
# Summary of the method: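 This yeast growth screen uses a strain with defined DNA-repair lesions; compound-treated growth is compared with vehicle-treated growth.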
# [8] = NCI Yeast Anticancer Drug Screen. Data for the CLN2oe strain (AID 163);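 note: 0% = growth of vehicle-only control cultures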; settings: S. cerevisiae CLN2oe strain, hits give high values
# Summary of the method: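 Yeast cells carrying a defined cell-cycle control alteration were exposed to test compounds. Growth inhibition was scored against vehicle-treated control cultures.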
# [9] = NCI Yeast Anticancer Drug Screen. Data for the cln2 rad14 strain (AID 165);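 note: 0% = growth equal to vehicle treated cultures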; settings: S. cerevisiae cln2 rad14 strain, hits give high values
# Summary of the method: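 Yeast carrying cln2 and rad14 alterations (cell cycle control and DNA damage repair) were exposed to compounds. Growth inhibition was measured against vehicle-treated controls.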
# [10] = NCI Yeast Anticancer Drug Screen. Data for the bub3 strain (AID 167); settings: S. cerevisiae bub3 mutant strain, hits give high values
# Summary of the method: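 Growth of a checkpoint-deficient yeast mutant is measured after compound exposure. Values represent inhibition relative to vehicle.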
# [11] = NCI Yeast Anticancer Drug Screen. Data for the wt2 strain (AID 169);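 note: 0% = growth of vehicle-treated yeast cultures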; settings: S. cerevisiae wt2 strain growth inhibition, hits give high values
# Summary of the method: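 Yeast cells were exposed to test compounds, and growth inhibition was measured relative to vehicle-treated controls.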
# [12] = NCI Yeast Anticancer Drug Screen. Data for the mlh1 strain (AID 171);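 note: 0% = growth of vehicle-treated control cultures of the same strain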; settings: S. cerevisiae mlh1 strain growth inhibition, hits give high values
# Summary of the method: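 Yeast carrying a defined genetic alteration in DNA damage repair or cell cycle control were exposed to test compounds. Growth inhibition was measured relative to vehicle-treated controls.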
# [13] = NCI Yeast Anticancer Drug Screen. Data for the sgs1 strain (AID 173);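 note: 0% = growth of vehicle-only control cultures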; settings: S. cerevisiae sgs1 mutant, hits give high values
# Summary of the method: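 Yeast mutant strains carrying defined defects in DNA damage repair or cell cycle control were exposed to test compounds. Growth inhibition was scored against vehicle-treated controls.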
# [14] = NCI Yeast Anticancer Drug Screen. Data for the mlh1 rad18 strain (AID 175); settings: S. cerevisiae mlh1 rad18 strain growth inhibition, hits give high values
# Summary of the method: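 Growth inhibition of the yeast strain was measured after compound exposure and expressed relative to vehicle-treated controls. The strain carries defined defects in DNA damage repair.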
# [15] = NCI Yeast Anticancer Drug Screen. Data for the rad18 strain (AID 177); settings: S. cerevisiae rad18 mutant growth inhibition, hits give high values
# Summary of the method: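 Yeast carrying a defined DNA damage repair alteration were exposed to compounds. Growth inhibition was expressed relative to vehicle-treated controls.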
# [16] = at 5.0 µM (retest, dose inferred, filed as 0.5)
# [17] = at 50.0 µM (retest, dose inferred, filed as 5.0)
structure (smiles),measurement,setting,value
CCN(CC)CC(O)C1CCC(c2ccccc2)CC1 (stereo unspecified),growth inhibition,[1]; at 1.2 µM,2%
same,growth inhibition,[1]; at 3.7 µM,11%
same,growth inhibition,[1]; at 11.0 µM,22%
same,growth inhibition,[1]; at 33.0 µM,52%
same,growth inhibition,[1]; at 100.0 µM,78% (active)
same,growth inhibition,[2]; at 1.2 µM,1%
same,growth inhibition,[2]; at 3.7 µM,10%
same,growth inhibition,[2]; at 11.0 µM,5%
same,growth inhibition,[2]; at 33.0 µM,13%
same,growth inhibition,[2]; at 100.0 µM,40%
same,growth inhibition,[3]; at 1.2 µM,4%
same,growth inhibition,[3]; at 3.7 µM,6%
same,growth inhibition,[3]; at 11.0 µM,15%
same,growth inhibition,[3]; at 33.0 µM,23%
same,growth inhibition,[3]; at 100.0 µM,68%
same,growth inhibition,[4]; at 1.2 µM,5%
same,growth inhibition,[4]; at 3.7 µM,12%
same,growth inhibition,[4]; [16],13%
same,growth inhibition,[4]; at 11.0 µM,22%
same,growth inhibition,[4]; at 33.0 µM,61%
same,growth inhibition,[4]; [17],78% (active)
same,growth inhibition,[4]; at 50.0 µM,84.8% (active)
same,growth inhibition,[4]; at 100.0 µM,83% (active)
same,growth inhibition,[5]; at 1.2 µM,3%
same,growth inhibition,[5]; at 3.7 µM,12%
same,growth inhibition,[5]; [16],11%
same,growth inhibition,[5]; at 11.0 µM,16%
same,growth inhibition,[5]; at 33.0 µM,42%
same,growth inhibition,[5]; [17],76% (active)
same,growth inhibition,[5]; at 50.0 µM,36%
same,growth inhibition,[5]; at 100.0 µM,79% (active)
same,growth inhibition,[6]; at 1.2 µM,13%
same,growth inhibition,[6]; at 3.7 µM,34%
same,growth inhibition,[6]; at 11.0 µM,41%
same,growth inhibition,[6]; at 33.0 µM,89% (active)
same,growth inhibition,[6]; at 100.0 µM,98% (active)
same,growth inhibition,[7]; [16],31%
same,growth inhibition,[7]; [17],95% (active)
same,growth inhibition,[7]; at 50.0 µM,92.7% (active)
same,growth inhibition,[8]; at 1.2 µM,6%
same,growth inhibition,[8]; at 3.7 µM,10%
same,growth inhibition,[8]; at 11.0 µM,41%
same,growth inhibition,[8]; at 33.0 µM,55%
same,growth inhibition,[8]; at 100.0 µM,80% (active)
same,growth inhibition,[9]; [16],28%
same,growth inhibition,[9]; [17],70% (active)
same,growth inhibition,[9]; at 50.0 µM,65.3%
same,growth inhibition,[10]; at 1.2 µM,1%
same,growth inhibition,[10]; at 3.7 µM,8%
same,growth inhibition,[10]; [16],27%
same,growth inhibition,[10]; at 11.0 µM,30%
same,growth inhibition,[10]; at 33.0 µM,64%
same,growth inhibition,[10]; [17],87% (active)
same,growth inhibition,[10]; at 50.0 µM,83% (active)
same,growth inhibition,[10]; at 100.0 µM,84% (active)
same,growth inhibition,[11]; at 1.2 µM,3%
same,growth inhibition,[11]; at 3.7 µM,9%
same,growth inhibition,[11]; at 11.0 µM,16%
same,growth inhibition,[11]; at 33.0 µM,45%
same,growth inhibition,[11]; at 100.0 µM,83% (active)
same,growth inhibition,[12]; at 1.2 µM,3%
same,growth inhibition,[12]; at 3.7 µM,10%
same,growth inhibition,[12]; at 11.0 µM,24%
same,growth inhibition,[12]; at 33.0 µM,62%
same,growth inhibition,[12]; at 100.0 µM,91% (active)
same,growth inhibition,[13]; at 1.2 µM,3%
same,growth inhibition,[13]; at 3.7 µM,16%
same,growth inhibition,[13]; at 11.0 µM,32%
same,growth inhibition,[13]; at 33.0 µM,72% (active)
same,growth inhibition,[13]; at 100.0 µM,93% (active)
same,growth inhibition,[14]; [16],36%
same,growth inhibition,[14]; [17],86% (active)
same,growth inhibition,[14]; at 50.0 µM,68.9%
same,growth inhibition,[15]; at 1.2 µM,7%
same,growth inhibition,[15]; at 3.7 µM,12%
same,growth inhibition,[15]; at 11.0 µM,13%
same,growth inhibition,[15]; at 33.0 µM,32%
same,growth inhibition,[15]; at 100.0 µM,78% (active)
CC1=CC2C(C(C)C)CC1C1C(=O)OC(=O)C21 (stereo unspecified),growth inhibition,[1]; at 1.2 µM,-12%
same,growth inhibition,[1]; at 3.7 µM,-14%
same,growth inhibition,[1]; at 11.0 µM,-2%
same,growth inhibition,[1]; at 33.0 µM,20%
same,growth inhibition,[1]; at 100.0 µM,71% (active)
same,growth inhibition,[2]; at 1.2 µM,-5%
same,growth inhibition,[2]; at 3.7 µM,0%
same,growth inhibition,[2]; at 11.0 µM,6%
same,growth inhibition,[2]; at 33.0 µM,13%
same,growth inhibition,[2]; at 100.0 µM,51%
same,growth inhibition,[3]; at 1.2 µM,-8%
same,growth inhibition,[3]; at 3.7 µM,-20%
same,growth inhibition,[3]; at 11.0 µM,10%
same,growth inhibition,[3]; at 33.0 µM,33%
same,growth inhibition,[3]; at 100.0 µM,49%
same,growth inhibition,[4]; at 1.2 µM,-13%
same,growth inhibition,[4]; at 3.7 µM,-16%
same,growth inhibition,[4]; [16],-127%
same,growth inhibition,[4]; at 11.0 µM,-12%
same,growth inhibition,[4]; at 33.0 µM,24%
same,growth inhibition,[4]; [17],83% (active)
same,growth inhibition,[4]; at 50.0 µM,86.7% (active)
same,growth inhibition,[4]; at 100.0 µM,81% (active)
same,growth inhibition,[5]; at 1.2 µM,-1%
same,growth inhibition,[5]; at 3.7 µM,0%
same,growth inhibition,[5]; [16],-42%
same,growth inhibition,[5]; at 11.0 µM,-2%
same,growth inhibition,[5]; at 33.0 µM,2%
same,growth inhibition,[5]; [17],86% (active)
same,growth inhibition,[5]; at 50.0 µM,76.5% (active)
same,growth inhibition,[5]; at 100.0 µM,37%
same,growth inhibition,[6]; at 1.2 µM,-2%
same,growth inhibition,[6]; at 3.7 µM,4%
same,growth inhibition,[6]; at 11.0 µM,13%
same,growth inhibition,[6]; at 33.0 µM,24%
same,growth inhibition,[6]; at 100.0 µM,78% (active)
same,growth inhibition,[7]; [16],-60%
same,growth inhibition,[7]; [17],25%
same,growth inhibition,[7]; at 50.0 µM,13.6%
same,growth inhibition,[8]; at 1.2 µM,-7%
same,growth inhibition,[8]; at 3.7 µM,-11%
same,growth inhibition,[8]; at 11.0 µM,-10%
same,growth inhibition,[8]; at 33.0 µM,-9%
same,growth inhibition,[8]; at 100.0 µM,16%
same,growth inhibition,[9]; [16],-53%
same,growth inhibition,[9]; [17],47%
same,growth inhibition,[9]; at 50.0 µM,13.4%
same,growth inhibition,[10]; at 1.2 µM,-6%
same,growth inhibition,[10]; at 3.7 µM,-6%
same,growth inhibition,[10]; [16],-71%
same,growth inhibition,[10]; at 11.0 µM,-9%
same,growth inhibition,[10]; at 33.0 µM,-6%
same,growth inhibition,[10]; [17],66%
same,growth inhibition,[10]; at 50.0 µM,70.8% (active)
same,growth inhibition,[10]; at 100.0 µM,50%
same,growth inhibition,[11]; at 1.2 µM,-8%
same,growth inhibition,[11]; at 3.7 µM,-2%
same,growth inhibition,[11]; at 11.0 µM,11%
same,growth inhibition,[11]; at 33.0 µM,36%
same,growth inhibition,[11]; at 100.0 µM,86% (active)
same,growth inhibition,[12]; at 1.2 µM,-16%
same,growth inhibition,[12]; at 3.7 µM,-7%
same,growth inhibition,[12]; at 11.0 µM,-6%
same,growth inhibition,[12]; at 33.0 µM,10%
same,growth inhibition,[12]; at 100.0 µM,56%
same,growth inhibition,[13]; at 1.2 µM,-14%
same,growth inhibition,[13]; at 3.7 µM,-10%
same,growth inhibition,[13]; at 11.0 µM,7%
same,growth inhibition,[13]; at 33.0 µM,27%
same,growth inhibition,[13]; at 100.0 µM,88% (active)
same,growth inhibition,[14]; [16],-140%
same,growth inhibition,[14]; [17],77% (active)
same,growth inhibition,[14]; at 50.0 µM,76.4% (active)
same,growth inhibition,[15]; at 1.2 µM,-9%
same,growth inhibition,[15]; at 3.7 µM,-6%
same,growth inhibition,[15]; at 11.0 µM,-6%
same,growth inhibition,[15]; at 33.0 µM,3%
same,growth inhibition,[15]; at 100.0 µM,69%
